# Most compounds without a hit are left out; they make up all but 21% or so of the library.
# Pf growth 48h = P. falciparum growth inhibition at 48 hours (one generation); AID 504832; Potency, µM (series often up to 28.7 µM), most hits filed as inhibitors; P. falciparum luciferase growth in erythrocytes, 48 h; 310,000 tested, 5.9% active
#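 Luciferase-expressing P. falciparum in infected erythrocytes (2% hematocrit, 0.1% parasitemia final) in RPMI 1640/0.5% Albumax were exposed to compound for 48 hours at 37 C, 5% CO2; growth read as luminescence.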
# Shiga toxin inh = blocks Shiga toxin action in Vero cells; inhibition, % at 38.7 µM; Vero cells, Shiga toxin protein synthesis inhibition reporter; AID 2315; 290,000 tested, 9.2% active; in the data active = inhibition mostly above about 28%, no sharp cut-off; inactive = mostly below about 43%
# Pf growth 96h = P. falciparum growth inhibition at 96 hour, primary screen for plastid delayed-death inhibitors | P. falciparum luciferase reporter growth, 96 h | Potency, µM (doses to about 28.7 µM), most hits filed as inhibitors | 320,000 tested, 6.9% active | AID 504834
#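 Two parasite generations (96 h, 37 C, 5% CO2) of compound exposure in infected erythrocytes (0.05% parasitemia, 2% hematocrit). Luciferase-reporter P. falciparum; decreased luminescence indicates inhibited growth, aimed at apicoplast-acting delayed death.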
# NS1 inh = inhibitors of influenza NS1 protein function; Potency, µM (highest dose often 46.1 µM); 270,000 tested, 0.4% active; AID 2326; calls by dose curve; note: actives are rising curves; nearly all actives have a fitted effect of over 50% in size
#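 OD600 was taken as the measure of yeast growth restored by compound in an NS1-expressing S. cerevisiae strain. Cells had been washed out of glucose medium and diluted 1:100 into galactose -URA medium, pH 6.0.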
# Cycloheximide cs = counter-screen hit for Shiga toxin inhibitors, cycloheximide; cell reporter, cycloheximide protein synthesis inhibition counterscreen; max response, %; 300,000 tested, 12% active; AID 2314; in the data active = max response mostly above about 13%, no sharp cut-off; inactive = mostly below about 14%; note: read at 38.3 µM for the half of the compounds with a filed dose
# Hits are given with their value; – = inactive; ? = inconclusive; · = no result given; ! = not confirmed by another sample; [ ] = remark or other dose. Unless noted, calls come from the whole dose curve; as a rule, active = well fitted inhibition curve with a large enough effect; inconclusive = small, poorly fitted or top-dose-only effect, or another doubt; inactive = no such curve, though single readings can be large or run the other way.
SMILES,Pf growth 48h,Shiga toxin inh,Pf growth 96h,NS1 inh,Cycloheximide cs
O=C(N/N=C/c1ccccn1)c1cc(-c2ccc3ccccc3c2)n[nH]1,?,–,–,–,–
N/C(Cc1ccc([N+](=O)[O-])cc1)=N\OC(=O)c1ccccc1Br,?,–,–,–,–
Cc1nc2ccc(NC(=O)COc3ccccc3)cc2s1,–,–,–,·,23
COCCNC(=O)c1cccc(OC2CCN(Cc3ccc(C(=O)OC)cc3)CC2)c1,?,–,?,–,–
Cc1ccccc1N(CC(=O)N1CCCCCC1)S(C)(=O)=O,–,–,?,–,–
CCOC(=O)Cc1csc(NC(=O)c2ccc(F)cc2)n1,–,–,–,–,–
Cc1onc(-c2ccccc2)c1C(=O)OCC(=O)N(C)c1c(N)n(Cc2ccccc2)c(=O)[nH]c1=O,?,·,12µM,·,·
COc1ccc(C(=O)NCc2ccc3c(c2)OCO3)c(OC)c1,?,·,–,–,–
O=C(CN(C(=O)c1csnn1)c1cccc2ccccc12)NCc1ccccc1,?,–,–,–,–
COc1ccc(Cl)cc1N(CC(=O)Nc1ccc2c(c1)OCCO2)S(C)(=O)=O,–,–,·,–,15
COc1cc(/C=C/C(=O)CC(=O)/C=C/c2ccc(O)c(OC)c2)ccc1O,?,–,?,–,–
COc1cc(NC(=S)NCc2cccnc2)c(OC)cc1Cl,–,–,12µM,·,–
CCN(CC(=O)Nc1c(F)cccc1F)C(=O)CNC(=O)c1ccc(C)s1,–,65,–,–,51
CCCc1nc2ccc(N)cc2c(=O)n1Cc1ccccc1Cl,–,·,–,–,–
O=C(/C=C/c1cccc(Cl)c1)c1nc2ccccc2[nH]1,?,–,–,–,14
N#Cc1nc(-c2cccs2)oc1NCc1ccco1,–,–,·,–,18.4
CN(C)CC/C=C1/c2ccccc2Sc2c(O)cc(Cl)cc21,?,–,0.83µM,?,–
CCOc1ccccc1N(C)S(=O)(=O)c1ccc2c(c1)N(C(C)=O)CCO2,–,–,1.9µM,–,–
NS(=O)(=O)c1ccc(Cl)cc1[N+](=O)[O-],–,–,–,–,–
CCN(CC)CCCN(Cc1cc2cc(OC)ccc2[nH]c1=O)C(=O)Nc1ccccc1,9.3µM,–,?,–,–
Brc1cc(Cc2nnc(-c3ccccc3)o2)c(Br)s1,?,–,–,–,14.0
Nc1ccc(N2CCOCC2)c2nonc12,–,–,12µM,–,–
CCO[C@H]1OC(C(=O)N2CCN(Cc3ccc4c(c3)OCO4)CC2)=C[C@@H](c2ccccc2)[C@@H]1CCCO,?,–,?,–,–
NC(=O)c1ccsc1NC(=O)c1ccc(S(=O)(=O)N2CCCCC2)cc1,·,65,?,–,46
Cc1ccc(-c2cc3nc(-c4ccccc4)cc(N4CCC5(CC4)OCCO5)n3n2)cc1,8.3µM,–,0.29µM,–,–
SMILES,Pf growth 48h,Shiga toxin inh,Pf growth 96h,NS1 inh,Cycloheximide cs
C/C(=N/NC(=O)c1ccc(Br)s1)c1cccnc1,–,–,7.38µM,–,23.5
C=CCC(=O)N1CCC(n2nccc2NC(=O)CCOc2ccccc2)CC1,–,–,–,–,–
Fc1ccccc1Nc1nc(NCc2ccco2)nc(N2CCOCC2)n1,–,–,–,–,–
O=[N+]([O-])c1ccc(N/N=C/c2cn(Cc3ccc(F)cc3)c3ccccc23)nc1,–,–,–,–,–
CN(C)S(=O)(=O)c1cccc(COC(=O)C2=COCCO2)c1,–,–,?,–,–
COc1ccc(C(NC(=O)c2cc(OC)ccc2OC)c2ccccc2)cc1 (configuration not stated),?,–,?,–,–
Cc1ccc(NC(=O)Nc2ncccc2C)cc1,–,105.5,–,–,62.8
COc1ccc2[nH]c(-c3cccc(F)c3)cc(=O)c2c1,?,52,5.2µM,–,27!
COc1cc(CN2CCCC(N3CCc4ccccc4C3)C2)c(Cl)cc1O (configuration not stated),?,–,2.94µM,–,–
Clc1ccc2nc(C3CCN(Cc4ccccc4)CC3)[nH]c2c1,–,–,?,–,–
COc1cc2ccccc2cc1C(=O)Nc1sc2c(c1C(N)=O)CCN(C(C)C)C2,8.3µM,–,5.9µM,–,–
Fc1ccc2[nH]c3c(N4CCN(c5ccccc5)CC4)ncnc3c2c1,13.1µM,–,11.7µM,–,–
CN(C(=O)c1ccc(Cl)c(S(=O)(=O)N2CCOCC2)c1)c1ccccc1C(=O)O,–,–,–,–,–
CC(=O)[C@@H]1[C@@H]2C(=O)N(Cc3ccccc3)C(=O)[C@@H]2C2c3ccccc3C=CN21 (some centres not stated),?,–,–[5.75 µM],?,–
COc1ccccc1-c1c(C)oc2c(CN3CCCC(C)C3)c(O)ccc2c1=O (configuration not stated),13µM,–,10µM,–,–
Cc1ccc2oc(C(=O)N(C)Cc3ccon3)c(C)c2c1,–,47,–,–,54
CCOc1ccccc1N(C(=O)CNS(=O)(=O)c1ccccc1)C(CC)C(=O)NCc1ccco1 (configuration not stated),·,–,7.38µM,–,–
O=C(CCCNC(=O)c1ccc(Cl)cc1)Nc1ccccc1C(F)(F)F,–,–,–,–,–
Nc1nc(SCC(=O)Nc2ccc([N+](=O)[O-])cc2)[nH]c(=O)c1NC(=O)c1ccc(Br)o1,–,–,–,–,–
COc1ccc(Cl)cc1C(=O)Nc1ccc2c(c1)OCCO2,–,36,?,–,30
Cc1ccc(OC(C)C(=O)Nc2ccc3c(c2)n(C)c(=O)n3C)cc1C (configuration not stated),?,·,?,–,–
COc1ccc(NC2c3ccccc3C(=O)N2Cc2ccccc2Cl)cc1OC (configuration not stated),?,–,?,–,–
CCc1cc(C(=O)NCC(c2ccc(OC)cc2)N2CCOCC2)sc1C (configuration not stated),–,·,–,·,·
COc1ccc(-c2c[n+](CC(=O)c3ccccc3)c3n2CCCCC3)cc1,?,–,?,–,–
c1ccc(Oc2ccc3ccccc3n2)cc1,–,130,–,·,39
SMILES,Pf growth 48h,Shiga toxin inh,Pf growth 96h,NS1 inh,Cycloheximide cs
Cc1ccc(CCNC(=O)C23CN(Cc4ccccc4)CC2C(c2cccc([N+](=O)[O-])c2)=NO3)cc1 (configuration not stated),2.9µM,–,?,–,–
Cc1ccc(-n2c(SCC(=O)NCc3ccco3)nc3nc4c(cc3c2=O)COC(C)(C)C4)cc1,9.3µM,–,–,–,–
CCOC(=O)c1c(C)nc2ccccc2c1C,–,–,·,–,25.0
O=C1CC(Sc2nnc(-c3ccccc3)o2)C(=O)N1c1ccccc1 (configuration not stated),–,49,·,–,22
CC(NC(=S)Nc1ccccc1Cl)C(c1cccs1)N1CCCC1 (configuration not stated),?,–,12µM,–,–
CC(C)(C)c1ccc(-n2ncc3c2CCCC3NC(=O)C2=NNC(=O)CC2)cc1 (configuration not stated),–,–,–,–,–
CC1CC1C(=O)N1CCN(S(=O)(=O)c2cccc(F)c2)CC1 (configuration not stated),?,·,–,·,·
CC1(c2nnc(-c3ccc(Cl)cc3)o2)CC(c2cccc(Cl)c2)=NO1 (configuration not stated),–,–,?,–,–
CC(C)CN(C(=O)COC(=O)c1c2c(nc3ccccc13)CCC2)c1c(N)n(Cc2ccccc2)c(=O)[nH]c1=O,8.28µM,–,6.57µM,–,–
Brc1ccc(CSc2nnc(-c3ccccn3)n2Cc2ccco2)cc1,?,–,3.7µM,–,–
CCc1nnc(SCC(=O)Nc2ccc(N3CCN(S(C)(=O)=O)CC3)cc2)o1,–,–,?,–,–
